Compound activity (PubChem)
Sampled rows, rich in hits. Any-hit rate of the full collection: about 9%.
JMJD2A Tudor inh: blocks the human JMJD2A Tudor domain. O75164. AlphaScreen JMJD2A-Tudor / H3K4me3 peptide binding. Potency, µM (doses to about 114 µM), inactives show top-dose activity change, negative = inhibition, actives largely listed as inhibitors. actives 4.4% (n = 390,000). AID 504339; further: on the % scale 0 is the no-effect control and ±100 the full control effect; nearly all actives have a fitted effect of over 50% in size
Target sequence (O75164 whole entry, looked up, the tested form may be a part): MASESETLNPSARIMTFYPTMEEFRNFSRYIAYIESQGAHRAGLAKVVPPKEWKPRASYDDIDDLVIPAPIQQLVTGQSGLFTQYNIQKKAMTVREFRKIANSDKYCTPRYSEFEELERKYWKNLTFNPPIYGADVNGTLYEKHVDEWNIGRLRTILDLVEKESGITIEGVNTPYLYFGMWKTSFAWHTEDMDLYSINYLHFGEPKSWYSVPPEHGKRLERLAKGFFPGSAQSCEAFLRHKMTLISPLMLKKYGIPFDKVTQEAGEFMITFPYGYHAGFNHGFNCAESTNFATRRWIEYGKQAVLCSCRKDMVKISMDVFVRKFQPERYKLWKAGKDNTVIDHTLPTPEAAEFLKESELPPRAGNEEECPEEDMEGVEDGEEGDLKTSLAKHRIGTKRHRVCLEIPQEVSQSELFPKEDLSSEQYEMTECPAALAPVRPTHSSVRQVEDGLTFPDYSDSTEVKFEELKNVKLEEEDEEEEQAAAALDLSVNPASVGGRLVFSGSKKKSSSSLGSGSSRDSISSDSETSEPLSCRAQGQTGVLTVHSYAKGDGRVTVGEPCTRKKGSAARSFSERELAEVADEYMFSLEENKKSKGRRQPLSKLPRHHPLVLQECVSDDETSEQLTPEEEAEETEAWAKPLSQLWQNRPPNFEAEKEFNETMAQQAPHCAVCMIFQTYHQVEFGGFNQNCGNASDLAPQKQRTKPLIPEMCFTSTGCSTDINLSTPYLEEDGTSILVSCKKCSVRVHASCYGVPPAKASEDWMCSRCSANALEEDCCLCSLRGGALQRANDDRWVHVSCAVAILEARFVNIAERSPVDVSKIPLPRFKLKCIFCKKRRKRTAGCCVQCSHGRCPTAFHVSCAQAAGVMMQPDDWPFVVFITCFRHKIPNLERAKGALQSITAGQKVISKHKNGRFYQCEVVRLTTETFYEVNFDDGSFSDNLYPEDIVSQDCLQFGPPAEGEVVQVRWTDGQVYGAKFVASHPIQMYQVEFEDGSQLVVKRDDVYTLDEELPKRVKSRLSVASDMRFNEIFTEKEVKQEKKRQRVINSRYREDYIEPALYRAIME
PLK1 PBD inh: blocks phosphopeptide binding to human PLK1 polo-box domain; Plk1 PBD binding of FITC phosphopeptide, fluorescence polarization; actives 2.8% (n = 360,000); P53350; Potency, µM, for the others: max response, negative = inhibition, most hits filed as inhibitors; further: series mostly up to about 57 µM; on the % scale 0 is the no-effect control and ±100 the full control effect; nearly all actives have a fitted effect of over 65% in size
ALOX12 inh: inhibitors of human 12S-lipoxygenase ALOX12; Potency, µM (titrated, usually from 108 µM), for the others: at the highest dose activity change, negative = inhibition, hits mostly inhibitors; purified 12hLO, xylenol orange hydroperoxide absorbance; P18054; actives 1.1% (n = 580,000); further: on the % scale 0 is the no-effect control and ±100 the full control effect
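Purified human 12hLO at 150 nM in 25 mM Hepes, 0.01% Triton X-100, pH 7.0, preincubated 15 min at room temperature with compound. Reaction started with 40 uM arachidonic acid, 30 min at room temperature. Hydroperoxide measured by Fe-xylenol orange, 573/405 nm absorbance ratio.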
BAZ2B block: blocks human BAZ2B. Q9UIF8. AlphaScreen BAZ2B-H3K14Ac peptide displacement. Potency, µM (series often up to 114 µM), inactives show top-dose activity change, negative = inhibition, most hits filed as inhibitors. actives 4.4% (n = 360,000). AID 504333; further: on the % scale 0 is the no-effect control and ±100 the full control effect; nearly all actives have a fitted effect of over 60% in size
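Compounds, titrated to a top concentration of 110 uM, were incubated 30 min at room temperature with preformed BAZ2B/acetyl-K14 H3 peptide complex (50 nM each). Proximity signal was measured by AlphaScreen after 20 min with beads.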
G9a inh: G9a (human) methyltransferase inhibition. Q96KQ7. G9a H3K9 monomethylation, AlphaScreen, 2 h. Potency, µM (titrated, usually from 102 µM), without a hit: at the highest dose activity, negative = inhibition, most hits filed as inhibitors. actives 8.8% (n = 350,000). AID 504332; further: on the % scale 0 is the no-effect control and ±100 the full control effect; nearly all actives have a fitted effect of over 75% in size
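Using a bead-based AlphaScreen, monomethylated H3K9 product from 2 h room-temperature reactions (G9a 20 nM, peptide 500 nM, SAM 20 uM) was detected with 0.5 ug/mL rabbit anti-H3K9me1 antibody.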
HP1b chromo inh: HP1-beta chromodomain-methylated histone interaction inhibition | actives 0.56% (n = 390,000) | AID 540317 | P83916 | AlphaScreen HP1-beta / biotin-H3K9me3 peptide binding | Potency, µM (doses to about 114 µM), without a hit: at the highest dose activity change, negative = inhibition, actives largely listed as inhibitors; further: nearly all actives have a fitted effect of over 70% in size
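AlphaScreen: HP1-beta (50 nM) preformed 30 min with biotin-H3(1-18)K9me3 peptide (50 nM) in PBS pH 7.4, 0.01% Tween-20. Compound added for 30 min at RT, then streptavidin donor/nickel chelate acceptor beads (10 ug/mL) for 30 min.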
The depositor's hits bear a star; i = inactive; ? = inconclusive; . = no result given; [ ] = another dose, or the depositor's remark. The call rests on the fitted dose curve; in most records, active means well fitted curve in the direction sought with a large enough effect; inconclusive means small, poorly fitted or top-dose-only effect, or another doubt; inactive means no such curve, though single readings can be large; an effect the other way counts as inactive or inconclusive. Potency means the concentration at half of the fitted maximal effect.

SMILES	JMJD2A Tudor inh	PLK1 PBD inh	ALOX12 inh	BAZ2B block	G9a inh	HP1b chromo inh
Cc1ccc(NC(=O)c2sc3ccccc3c2Cl)cc1	-2%	.	-1%	0%	-40%[59 µM]	28%
COc1ccccc1Nc1ccc(S(=O)(=O)N2CCCCC2)cc1[N+](=O)[O-]	10µM*	-9%	-4%	8.9µM*	?	?
CC(C)NCC(O)Cn1c2c(c3ccccc31)CCc1c-2cnn1-c1ccccc1 (configuration not stated)	50µM*	-3%	4%	?	?	?
COc1ccc2c(C)c(CCC(=O)N(C)C3CCC(C)CC3)c(=O)oc2c1 (configuration not stated)	.	.	-13%	.	.	.
Cc1ccc(CNC(=O)Cn2ncc3c([nH]c4ccc(C)cc43)c2=O)cc1	-5%	.	?	9%[57.1 µM]	-23%[59 µM]	12%
Cc1c(NC(=O)CS(=O)(=O)c2ccccc2)c(=O)n(-c2ccccc2)n1C	0%	-16%	-12%	-4%	-10%[12.7 µM]	39%
CC(=O)N1Cc2ccccc2CC2(CCN(CC3CCCC3)C2)C1 (configuration not stated)	.	.	-5%[6.33 µM]	.	.	.
COc1ccc(C(=O)NNc2ccccc2)cc1	-3%	2%	-12%	?	8.9µM*	13%
Cc1ccc(S(=O)(=O)NCCCNS(=O)(=O)c2ccc(C)cc2)cc1	-9%	-4%	?	10%	14%[12.7 µM]	32%
Cc1ccc(Nc2nc(C(=O)N3CCC(C(=O)N4CCN(C)CC4)CC3)cs2)cc1	?	-3%	-1%	-7%	50µM*	22%
O=C(NCc1ccc(F)cc1)c1cc2n(n1)CC(c1ccc3c(c1)OCO3)OC2 (configuration not stated)	.	.	31%	.	.	.
COc1ccc(C(=O)O)cc1S(=O)(=O)NC(C)(C)C	-1%[11.4 µM]	24µM*	1%	-22%	-2%	0%
COc1ccc(CNC(=O)CCCn2nc([N+](=O)[O-])cc2C)cc1	-15%	-11%	-13%	-8%	9%	4%
Cc1cccc(NC(=O)CCN2C(=O)c3ccccc3S2(=O)=O)c1C	-6%	-7%	.	51%	.	20%
O=S(=O)(c1ccc2nc(N3CCN(c4ccccc4)CC3)ccc2c1)N1CCCC1	.	.	3.5µM*	.	.	.
Cc1cc(C(=O)OCC(=O)Nc2cccc(S(=O)(=O)N3CCOCC3)c2)c(C)o1	-10%[11.4 µM]	27µM*	0%	-9%	-50%[59 µM]	-31%
COc1ccc(CCNC(=O)CS(=O)(=O)c2cn(CC(=O)N3CCCC3)c3ccccc23)cc1OC	-2%	-3%	6%	.	50µM*	50%
CN=C(Nc1cc(Cl)ccc1Cl)SC1CC(=O)N(c2ccc(C(=O)OC)cc2)C1=O (configuration not stated)	-14%	-1%	-8%	4%	50µM*	12%
CCCC12CN3CC(C)(CN(C1)C31C(=O)N(C)c3ccccc31)C2=O (configuration not stated)	.	.	13%	.	.	.
N#CCN1C(=O)C2CCCN2c2ccc(S(=O)(=O)N3CCOCC3)cc21 (configuration not stated)	-10%	-2%	-14%	-27%	20µM*	32%
Oc1cccc(/C=N/N2CCCCC2)c1O	-27%	5%	-18%	-33%	45µM*	19%
COc1cccc(C2CC(c3ccc(Cl)cc3)n3nc(N)nc3N2)c1 (configuration not stated)	?	21µM*	261%	8%	-5%	1%
CCNC(=S)N/N=C1\C(=O)c2cccc3cccc1c23	-17%	-6%	6%	-10%	3%[59 µM]	-2%
C=CC(C)(C)c1c2occc2c(O)c2ccc(=O)oc12	-27%	-5%	7%	.	.	8%
Cc1cccc(NC(=O)c2cnn(-c3ccc(F)cc3)c2C2CCNCC2)c1C	-20%	-4%	-28%	4%	35µM*	10%
SMILES	JMJD2A Tudor inh	PLK1 PBD inh	ALOX12 inh	BAZ2B block	G9a inh	HP1b chromo inh
COCC(C)Nc1ccc(S(=O)(=O)N2CCCC2)cc1[N+](=O)[O-] (configuration not stated)	-17%	-15%	-15%	-17%	21%[59 µM]	-9%
CCOC(=O)N(C)C[C@H]1OCc2cn(nn2)CCCC(=O)N([C@H](C)CO)C[C@@H]1C	.	-6%	0%	.	.	.
COc1cccc(OC)c1C(=O)Oc1ccc2c(c1)O/C(=C\c1sccc1C)C2=O	.	.	4%	.	.	.
COc1ccc(-c2nc(Cn3c(SCc4ccccc4F)nc4ccncc43)c(C)o2)cc1OC	-29%	.	-8%	-25%	?	17%
Cc1ccc2c(c1)c(=O)c1c3n2CCN(C(=O)CCl)C3CC1 (configuration not stated)	?	?	-1%	40µM*	11µM*	-9%
Cc1nc(NS(=O)(=O)c2ccccc2)sc1C(=O)NN	-13%	-21%	0%	?	0%[12.7 µM]	35%
CCCCCCCCCCCCCCCC(=O)C1=C(O)C(CO)OC1=O (configuration not stated)	.	.	5%[176 µM]	.	10µM*	.
CCCN(CCC)S(=O)(=O)c1ccc(C(=O)NCc2ccc3c(c2)OCO3)cc1	-12%	-9%	11%	7%	16%	30%
COc1ncnc2c1ncn2CCCN1CCN(C(=O)C2CC2)CC1	.	-2%	1%	.	.	.
COC(F)(F)C(Cl)Cl	.	.	.	.	9%[12.7 µM]	.
Cc1cc(C)nc(/N=C2/NC(=O)CS2)n1	22µM*	?	?	?	20µM*	-14%
COc1ccc(/C=C2\SC(=S)N(CC(=O)OCC(=O)Nc3cc(Cl)cc(Cl)c3)C2=O)cc1	?	?	40µM*	-38%	32µM*	-4%
O=C(C[C@@H]1C/C=C\C[C@H](Cc2ccc(F)cc2)C(=O)OC[C@H]2CCCN2C1=O)N[C@H](CO)Cc1ccccc1	-7%	1%	-27%	.	.	26%
Cc1c(C(=O)NC2CCN(Cc3ccccc3)C2)oc2ccc(Br)cc12 (configuration not stated)	?	5%	?	?	35µM*	2%
C(=N\n1cnnc1)/c1cccc2ccccc12	-11%	-18%	76%[57.4 µM]	10%	-7%	21%
O=C(N/N=C1\CCCCc2ccccc21)c1ccccn1	-23%[11.4 µM]	-13%	-3%	-28%	5%	33%
COC(=O)c1ccc(C2C(C#N)=C(N)Oc3cc(C)n(C)c(=O)c32)cc1 (configuration not stated)	5%	-10%	4%	-4%	-23%[12.7 µM]	19%
COc1ccc(NC(=O)C/C(C)=N/NC(=O)C(=O)NC(C)C)c(OC)c1	-14%	1%	5%	?	.	45%
COc1ccc(S(=O)(=O)N/N=C\c2ccccc2F)cc1	-3%	-19%	-13%	-2%	40µM*	41%
O=[N+]([O-])c1cc(CN2CCC(O)CC2)ccc1Cl	0.89µM*	10%	?	50µM*	13µM*	?
Cc1cc2oc(=O)cc(CN3CCC(C)CC3)c2cc1O	.	.	-9%	.	.	.
N#Cc1c(SCC(=O)Nc2ccc(Cl)cc2Cl)sc2c(O)cc(=O)[nH]c12	-19%	?	-20%	-30%	?	22%
